Bioassay records from PubChem.
This is a sample that favours compounds with a hit; in the whole collection about 6.6% have one here.
HT1080NT lethal = kills 2HG-producing HT-1080-NT fibrosarcoma cells. HT-1080-NT fibrosarcoma viability, CellTiter-Glo ATP luminescence, 48 h. Potency, µM (top dose mostly 46.1 µM), for inactives: at the highest dose activity, negative = less viability, hits mostly cytotoxic. 360,000 tested, 1.6% active;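 note: NT is the 2HG producing partner of a matched IDH1 knockdown line; 0% = DMSO-treated cells and -100% = media-only wells without cells; nearly all actives have a fitted effect of over 55% in size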
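750 cells/well, RPMI + 5% FBS; 2 h settle, compound pin-transfer, 48 h at 37 degrees C. CellTiter-Glo 10 min RT, luminescence. Normalized to DMSO and media-only wells.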
HT1080 IDH1KD tx = kills HT-1080 cells with IDH1 knockdown; HT-1080 IDH1 knockdown viability, ATP luminescence, 48 h; Potency, µM (highest dose often 46.1 µM), inactives show top-dose activity, negative = toxicity, hits mostly cytotoxic; 360,000 tested, 2% active;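 note: 0% = DMSO wells and -100% = cell-free medium wells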
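IDH1KD HT-1080 cells, 750/well, RPMI + 5% FBS; compound pinned after 2 h settling; 48 h, 37 °C; CellTiter-Glo luminescence; % activity normalised to DMSO and no-cell wells; curves fitted, classed by r2 and efficacy.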
KB-3-1 tox = KB-3-1 parental cell cytotoxicity; KB-3-1 viability, CellTiter-Glo ATP luminescence, 72 h; Potency, µM (doses to about 46.1 µM), usual class: cytotoxic; 400,000 tested, 1.4% active; AID 1347075; note: % is set by controls: 0 for no effect and ±100 for the full control effect; nearly all actives have a fitted effect of over 60% in size
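Multi-concentration cytotoxicity screen in KB-3-1 cells grown in DMEM lacking phenol red with 10% FBS. After 72 h at 37 °C with compound, ATP-dependent luminescence was recorded.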
TGFb inhibitor = blocks TGF-b signaling; Potency, µM (doses to about 46.1 µM), for the others: top-dose activity, negative = inhibition, most hits filed as inhibitors; 410,000 tested, 1.2% active; HepG2 CAGA-GFP TGF-b/SMAD3 reporter, GFP fluorescence, 18 h; TGF-beta stimulated, 500 pg/mL final; note: % is set by controls: 0 for no effect and ±100 for the full control effect; nearly all actives have a fitted effect of over 65% in size
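HEPG2 CAGA-GFP cells (1000/well, DMEM with 1% FBS) were pre-incubated 2 h at 37 degrees C, given compound by pin tool, then stimulated with TGF-beta at 500 pg/mL final for 18 h before per-cell GFP fluorescence imaging.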
HepG2 viability = HepG2 cytotoxicity, counter-screen for TGF-b inhibitors. 410,000 tested, 0.76% active. Potency, µM (top dose mostly 46.1 µM), without a hit: at the highest dose activity change, negative = cytotoxicity, most hits filed as cytotoxic. AID 588856. HepG2 CAGA-GFP viability, ATP luminescence, 18 h
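HepG2 CAGA-GFP cells (1000/well, DMEM with 1% FBS) received compound, then TGF-beta at 500 pg/mL final, and were incubated 18 hours at 37 degrees C. Viability was read by CellTiter-Glo luminescence. Media-only wells were set as complete cell-killing and DMSO as no toxicity.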
KB-V1 MDR tox = KB-V1 MDR subline cytotoxicity | 400,000 tested, 3.4% active | KB-V1 MDR cells viability, CellTiter-Glo, 72 h | AID 1347076 | Potency, µM (highest dose often 46.1 µM), most hits filed as cytotoxic; note: % is set by controls: 0 for no effect and ±100 for the full control effect; nearly all actives have a fitted effect of over 60% in size
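In this primary screen, KB-V1 cells overexpressing P-gp are incubated with library compounds (lowest to highest concentration) for 72 h at 37 degrees C before a luminescent ATP viability read.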
The depositor's hits bear a star; i = inactive; ? = inconclusive; · = no result given; ! = a repeat was not active. Calls come from the whole dose curve; as a rule, active = well fitted curve in the direction sought with a large enough effect; inconclusive = small, poorly fitted or top-dose-only effect, or another doubt; inactive = no such curve, though single readings can be large; an effect the other way counts as inactive or inconclusive. Potency is the fitted concentration of half-maximal effect.

SMILES	HT1080NT lethal	HT1080 IDH1KD tx	KB-3-1 tox	TGFb inhibitor	HepG2 viability	KB-V1 MDR tox
CCC(C)NC(=O)c1c(N)n(/N=C/c2ccccn2)c2nc3ccccc3nc12 (stereo not given)	-9%	1%	i	20%	0%	21µM*
Cn1c2c(c(=O)[nH]c1=O)C(c1cccc(O)c1)C1=C(N2)c2ccccc2C1=O (stereo not given)	-21%	?	16µM*	8%	-23%	i
O=S(=O)(c1ccc(F)cc1)N1CCN(CC(O)COCc2cccs2)CC1 (stereo not given)	0%	2%	i	3%	-6%	i
Cc1cccc(N2C(=O)C(Oc3ccc(Cl)cc3Cl)C2C=O)c1C (stereo not given)	9.2µM*	?	?	?	-72%	?
OCCCNCc1ccc(N(c2ccccc2)c2ccccc2)cc1	?	16µM*	?	?	-98%	?
CC(NC(=O)C1CCN(Cc2ccccc2)CC1)c1cccc2ccccc12 (stereo not given)	?	?	i	21%	-27%	i
O=C(CN1CCCC1)NC(c1ccccc1)c1ccccc1	?	?	i	-25%	0%	i
COC(=O)/C=C/c1ccccc1S(=O)(=O)NC(C)C	·	·	i	1%	14%	i
Cc1ccc(-n2ncc3c(NC4CCCCC4)ncnc32)cc1	·	·	i	17%	-4%	i
Cc1ccc(-c2cc(C(F)(F)F)n3nc(C(=O)Nc4ccc(Cl)c(C(F)(F)F)c4)cc3n2)cc1	·	·	i	0%	-3%	i
CCCCNc1c(-c2ccc(OC)c(SC3CCCCC3)c2)nc2ccc(C)cn12	?	?	?	18µM*	13µM*	?
COc1cc(OC)c(OC)cc1/C=C/c1nccc2ccccc12	·	·	?	-20%	-17%	?
CC(=NNC(=S)Nc1ccc(C)cc1)c1ccccn1	?	?	?	?	-57%	?
COC(=O)c1cc(C(=O)c2ccc(Cl)cc2Cl)cn1C	4%	0%	?	-7%	0%	13µM*
COc1cccc(-c2nnc(Nc3nc4c(F)cccc4s3)o2)c1	7.9µM*	6.3µM*	i	?	-35%	i
COc1ccccc1Cn1ccn(Cc2ccc(C)cc2)c(=O)c1=O	·	·	·	-17%	-16%	·
Cc1c(C(=O)OCC(O)=C(C#N)c2nc3ccccc3[nH]2)oc2ccc(Br)cc12	3%	3%	i	0%	-10%	i
CCOC(=O)c1c(NC(=O)C2=C(C)NC(=S)NC2c2ccc(C)cc2)sc(C)c1C (stereo not given)	?	-30%	?	6%	25%	21µM*
COc1ccc(N2CCN(C(=O)c3csc4ccccc34)CC2)cc1	9%	12%	i	-6%	-6%	21µM*
CCn1c(=O)cc(SCC(=O)N2CCN(c3ccccc3F)CC2)c2ccccc21	-7%	-5%	i	-26%	-92%	23µM*!
COc1ccccc1C1c2c(-c3ccc(Cl)cc3)n[nH]c2C(=O)N1c1ccc(C)cc1 (stereo not given)	·	·	i	?	-90%	26µM*
CN1CCN(CCCNC(=O)Nc2cccc3ccccc23)CC1	2%	2%	i	7%	1%	i
Cc1ccn2c(NCc3ccccc3)c(-c3cccc(SC4CCCCC4)c3)nc2c1	?	?	?	13µM*	-53%	21µM*!
COc1ccc(/C=C/C(=O)Nc2ccc3nc4c(c(Nc5ccc(OC)c(OC)c5)c3c2)CCCC4)cc1	·	·	·	4.5µM*	5µM*	·
CCOC(=O)c1ccc(NC(=O)N2CCN(c3ccccn3)CC2)cc1	4%	7%	i	-33%	-13%	16µM*
SMILES	HT1080NT lethal	HT1080 IDH1KD tx	KB-3-1 tox	TGFb inhibitor	HepG2 viability	KB-V1 MDR tox
Nc1cc(N)[nH]c(=S)n1	·	·	i	9%	-1%	i
Cc1ccc(C(=O)Nc2ncc(Cc3ccc(F)cc3)s2)o1	-9%	?	5.8µM*	13%	4%	9.2µM*
CCCCOc1ccc(C(=O)N2CCN(CCc3ccncc3)CC2)cc1	·	·	i	26%	-4%	i
O=C(Cn1cc(C(=O)c2ccccc2)c(=O)c2cc3c(cc21)OCCO3)Nc1ccc(F)c(F)c1	·	·	i	-15%	-12%	i
Cc1ccc(Nc2nc(N)c([N+](=O)[O-])c(N3CCC(C)CC3)n2)cc1C	10%	3%	?	-7%	7%	23µM*
O=C(C[n+]1ccc(/C=C/c2ccccc2)cc1)c1ccc2c(c1)OCCO2	?	16µM*	12µM*	-17%	-32%	?
COc1ccccc1N1CCN(CCCNC(=O)c2cnn(-c3cccc(Cl)c3)c2C2CCN(C(=O)OC(C)(C)C)CC2)CC1	·	·	i	13µM*	13µM*	?
COc1cc(/C=C2\SC(N)=NC2=O)ccc1O	?	18µM*	?	?	-1%	?
CC1=NN(c2ccccc2)C(=O)C1=Cc1ccccc1	-5%	-2%	i	-5%	0%	?
CCCCOc1ccc(N=Cc2cccs2)cc1	3%	-4%	?	11%	7%	i
O=C(Nc1cccc2ccccc12)OC1C=CS(=O)(=O)C1 (stereo not given)	18µM*	?	?	1%	2%	?
CC1=Nc2cc(C(=O)NC3CCCC3)ccc2Sc2ccc(Br)cc21	·	·	?	?	-35%	?
